Source: PubChem BioAssay (National Center for Advancing Translational Sciences (NCATS))
Shown are actives, neighbours in structure and some others; about 7.4% of the full set was active somewhere.
Rab9 prom act: activates the Rab9 promoter | Huh7 Rab9 promoter-luciferase reporter, luminescence, 24 h | Potency, µM (doses to about 9.22 µM), hits mostly activators | actives 2.8% (n = 320,000); also: nearly all actives have a fitted effect of over 60% in size
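Huh7 cells stably carrying Rab9 promoter–luciferase reporter, plated 1500 cells/well, compound added after 2 h and incubated 24 h at 37 °C; luciferase luminescence then read after 10 min with detection reagent.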
FLuc modulator: firefly luciferase modulation, counter-screen for miR-21 project; purified FLuc, Km substrates, luminescence inhibition; AID 588342; actives 6.9% (n = 360,000); P08659; Potency, µM (series often up to 57.5 µM), most hits filed as inhibitors; also: nearly all actives have a fitted effect of over 55% in size
Target sequence (P08659 whole entry, looked up): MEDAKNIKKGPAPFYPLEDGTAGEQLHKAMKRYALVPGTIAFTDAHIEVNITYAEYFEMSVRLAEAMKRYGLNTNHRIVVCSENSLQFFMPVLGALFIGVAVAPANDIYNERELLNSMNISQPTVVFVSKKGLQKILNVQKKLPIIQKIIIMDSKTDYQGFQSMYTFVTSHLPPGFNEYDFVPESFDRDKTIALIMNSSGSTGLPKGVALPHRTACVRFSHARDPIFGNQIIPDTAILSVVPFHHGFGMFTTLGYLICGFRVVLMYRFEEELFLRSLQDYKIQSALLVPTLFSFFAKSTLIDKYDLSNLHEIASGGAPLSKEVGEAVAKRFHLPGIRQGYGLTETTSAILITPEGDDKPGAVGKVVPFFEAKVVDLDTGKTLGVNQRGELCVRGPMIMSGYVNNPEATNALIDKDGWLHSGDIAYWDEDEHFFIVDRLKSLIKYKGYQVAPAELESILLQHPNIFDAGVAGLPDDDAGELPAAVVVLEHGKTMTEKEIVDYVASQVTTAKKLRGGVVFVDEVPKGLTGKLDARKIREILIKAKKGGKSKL
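Purified P. pyralis luciferase, 10 nM final, with Km-level 10 uM D-luciferin and 10 uM ATP in 50 mM Tris acetate pH 7.5, 10 mM Mg acetate, 0.01% Tween-20, 0.05% BSA; 6-point qHTS titration about 60 µM downward; luminescence read.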
NPC1 prom act: activators of NPC1 promoter; Huh7 NPC1 promoter luciferase reporter, 24 h; Potency, µM (doses to about 9.22 µM), most hits filed as activators; actives 2.4% (n = 320,000); AID 485313; also: nearly all actives have a fitted effect of over 60% in size
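Huh7 cells stably carrying NPC1 promoter–luciferase, plated in Opti-MEM with 10% FBS for 2 h, were exposed to compound in DMSO for 24 h at 37 °C; luciferase reagent was added for 10 min and luminescence read.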
ELG1 genotoxic: induces genotoxicity in HEK293T cells with luciferase-tagged ELG1 | actives 1.3% (n = 330,000) | Potency, µM (top dose mostly 46 µM), most hits filed as activators | HEK293T ELG1-luciferase reporter, luminescence, 16 h; also: nearly all actives have a fitted effect of over 60% in size
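Reporter readout depends on ELG1 protein level, which increases with genetic stress. After 16 hr compound exposure at 37 °C, luciferase activity was quantified using ONE-Glo.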
Luc counter: counter-screen: inhibitors of Kinase-Glo firefly luciferase. Q27757. Kinase-Glo luciferase, ATP luminescence, 8 min. Potency, µM (top dose mostly 38.3 µM), most hits filed as inhibitors. actives 0.28% (n = 200,000); also: nearly all actives have a fitted effect of over 60% in size
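Substrate mix (final 50 mM imidazole pH 7.2, 50 mM KCl, 7 mM MgCl2, 10 uM ATP, 0.01% Tween 20, 0.05% BSA) plus pin-tool compound, then Kinase-Glo detection mix; 8 min ambient, luminescence read.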
SMN2 splice enh: enhancers of SMN2 splice variant expression. Potency, µM (highest dose often 46.1 µM), usual class: activators. AID 1458. actives 2.8% (n = 210,000). HEK293 SMN2-luciferase splicing reporter, luminescence, 30-36 h; also: nearly all actives have a fitted effect of over 55% in size
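qHTS luciferase splicing reporter: luminescence rises when SMN2 exon 7 is included in transfected HEK293 cells. Compound exposure lasted 30-36 h at 37C, with 4.5 mM final sodium butyrate as control, followed by a ONE-Glo read.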
Of the large screens only hits and unclear results are named; the others gave an inactive call. Calls follow the shape of the dose curve; as a rule, active = well fitted curve in the direction sought with a large enough effect; inconclusive = small, poorly fitted or top-dose-only effect, or another doubt; inactive = no such curve, though single readings can be large; an effect the other way counts as inactive or inconclusive.

CN(C)c1ccc(C(=O)OCC(=O)c2cccs2)cc1	Rab9 prom act 1.78µM, FLuc modulator 3.38µM, NPC1 prom act 3.55µM, ELG1 genotoxic 8.2µM, SMN2 splice enh 6.31µM
CN(C)c1ccc(N=c2sc3ccccc3n2C)cc1	Rab9 prom act inconclusive, FLuc modulator 6µM, NPC1 prom act inconclusive, ELG1 genotoxic 6.5µM
CCCOc1ccc(Cn2c(=O)sc3ccccc32)cc1	none (no result: Rab9 prom act, NPC1 prom act, ELG1 genotoxic, Luc counter)
CN(CC(=O)Nc1ccc(Cl)cc1)C(=O)CCC1CCCC1	none (no result: Luc counter, SMN2 splice enh)
CC(C)CCN1C(=O)c2ccc(C(=O)Nc3ccccc3C(=O)O)cc2C1=O	FLuc modulator 21µM (no result: Luc counter, SMN2 splice enh)
NNC(=O)CN1CCCc2ccccc21	FLuc modulator 12µM, ELG1 genotoxic inconclusive
COc1ccc(-c2cn3cccnc3n2)cc1NC(=O)Nc1ccc(Cl)cc1	FLuc modulator 6µM (no result: Rab9 prom act, NPC1 prom act, ELG1 genotoxic, Luc counter, SMN2 splice enh)
Cc1ccc(-c2cc(C(=O)Nc3ccc(S(=O)(=O)Nc4ncccn4)cc3)c3ccccc3n2)cc1	FLuc modulator 6.7µM
COc1ccc(-c2ccc(SCC(=O)N3CCOCC3)nn2)cc1	FLuc modulator 11µM
Cc1c(CN(C)C(=O)c2nn(C)cc2[N+](=O)[O-])cnn1C	none
O=C(NC(=S)Nc1ccc(F)cc1)c1ccc2c(c1)OCCO2	Rab9 prom act 0.501µM, FLuc modulator 1.9µM, NPC1 prom act 0.631µM, ELG1 genotoxic inconclusive, SMN2 splice enh inconclusive
Cc1nc2c(ccc3nc(NC(=O)c4ccc(S(=O)(=O)N(C)C)cc4)sc32)s1	FLuc modulator 2.7µM
Cc1cccn2c(=O)c3cc(C(=O)NC4CCS(=O)(=O)C4)n(Cc4ccccc4)c3nc12 (stereo not given)	none (no result: Luc counter, SMN2 splice enh)
Cc1ccc(OCC(=O)N/N=C\c2cccn2C)c([N+](=O)[O-])c1	FLuc modulator 10.7µM (no result: Luc counter, SMN2 splice enh)
Cc1ccc(-c2cn3c(n2)SCC3)cc1	Rab9 prom act 2µM, FLuc modulator inconclusive, NPC1 prom act 2.2µM, SMN2 splice enh 11µM
COCc1cc(C)nc(N/N=C/c2ccc(-c3ccc(C(=O)O)c(Cl)c3)o2)c1C#N	none
CN(C)CCCNc1oc(-c2ccc(Cl)cc2)nc1C#N	none
CCCC(=O)Nc1ccc2c(c1)nc1n2CCN(C2CCCCC2)C1	none
Cc1c(N=C2C=CC(=O)c3ccccc32)c(=O)n(-c2ccccc2)n1C	FLuc modulator inconclusive
COc1ccc(-c2cc(C(=O)N3CCOCC3)c3ccccc3n2)cc1OC	FLuc modulator inconclusive (no result: Luc counter, SMN2 splice enh)
Cc1nc2sc(C(N)=O)c(N)c2c(C)c1CC(=O)c1ccccc1	Rab9 prom act 2.8µM, FLuc modulator 17µM, NPC1 prom act 3.5µM
CCc1cnc2c(c1SCc1c(F)cccc1Cl)c(=O)n(C)c(=O)n2C	none (no result: Rab9 prom act, NPC1 prom act, ELG1 genotoxic, Luc counter, SMN2 splice enh)
Cc1ccc(/C=C/c2nnc(-c3ccc(C)cc3)o2)cc1	none
Cc1sc(NC(=O)c2cccnc2)nc1-c1ccccc1	none
Cc1c(Cl)cc(C(C)(C)C)c(O)c1Cc1c(C)c(Cl)cc(C(C)(C)C)c1O	none (no result: Rab9 prom act, FLuc modulator, NPC1 prom act, ELG1 genotoxic)
COc1cc(C2SCCS2)cc(Br)c1Oc1ncccc1[N+](=O)[O-]	none (no result: Luc counter, SMN2 splice enh)
Cc1nc2cc(NC(=O)Nc3cccc4ccccc34)ccc2n1C	Rab9 prom act 0.89µM, FLuc modulator 0.95µM, NPC1 prom act 3.2µM, ELG1 genotoxic inconclusive, SMN2 splice enh 4µM
Nc1ccc(C2=Nc3cccc4cccc(c34)N2)cc1	FLuc modulator 21.3µM, Luc counter inconclusive (no result: SMN2 splice enh)
O=C(COc1ccc(F)cc1)OCc1cc(=O)n2nc(C3CCCCC3)sc2n1	none (no result: Rab9 prom act, NPC1 prom act, ELG1 genotoxic, Luc counter, SMN2 splice enh)
Cn1c(=O)c2ncn(CC(=O)Nc3ccc(N4CCOCC4)cc3)c2n(C)c1=O	none
Cc1noc(C)c1COC(=O)Cc1ccc(Br)cc1	none
Cc1ccc(CC(=O)Nc2nc3ccccc3s2)cc1	Rab9 prom act inconclusive, FLuc modulator 19µM, NPC1 prom act inconclusive
COc1ccc(OC)c(/C=N/c2c(-c3ccc(O)c(OC)c3)nc3ccccn23)c1	FLuc modulator inconclusive
